# Source: the supplement of paper PMC3545927
# The list shows a part of the results. The true hit rate is not given.
# Target: furin, P09958
# Test: furin cleavage Z-score vs untreated control; higher = more cleavage, active = 3.5 or more, inactive = 1 or less, 8 variable residues between constant flanks
# Outline: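 Purified furin digested bead-held 8-mer peptide–cDNA fusions at 1:10 enzyme:substrate in 0.01 ml of 50 mM HEPES pH 7.5 with CaCl2 and NaCl for 7.5, 15 or 30 min. The cleavage Z-score compares sequencing counts of released DNA with furin-free reactions on a log scale, with lowess adjustment and median absolute deviation scaling.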
# furin, P09958, sequence (P09958 whole entry): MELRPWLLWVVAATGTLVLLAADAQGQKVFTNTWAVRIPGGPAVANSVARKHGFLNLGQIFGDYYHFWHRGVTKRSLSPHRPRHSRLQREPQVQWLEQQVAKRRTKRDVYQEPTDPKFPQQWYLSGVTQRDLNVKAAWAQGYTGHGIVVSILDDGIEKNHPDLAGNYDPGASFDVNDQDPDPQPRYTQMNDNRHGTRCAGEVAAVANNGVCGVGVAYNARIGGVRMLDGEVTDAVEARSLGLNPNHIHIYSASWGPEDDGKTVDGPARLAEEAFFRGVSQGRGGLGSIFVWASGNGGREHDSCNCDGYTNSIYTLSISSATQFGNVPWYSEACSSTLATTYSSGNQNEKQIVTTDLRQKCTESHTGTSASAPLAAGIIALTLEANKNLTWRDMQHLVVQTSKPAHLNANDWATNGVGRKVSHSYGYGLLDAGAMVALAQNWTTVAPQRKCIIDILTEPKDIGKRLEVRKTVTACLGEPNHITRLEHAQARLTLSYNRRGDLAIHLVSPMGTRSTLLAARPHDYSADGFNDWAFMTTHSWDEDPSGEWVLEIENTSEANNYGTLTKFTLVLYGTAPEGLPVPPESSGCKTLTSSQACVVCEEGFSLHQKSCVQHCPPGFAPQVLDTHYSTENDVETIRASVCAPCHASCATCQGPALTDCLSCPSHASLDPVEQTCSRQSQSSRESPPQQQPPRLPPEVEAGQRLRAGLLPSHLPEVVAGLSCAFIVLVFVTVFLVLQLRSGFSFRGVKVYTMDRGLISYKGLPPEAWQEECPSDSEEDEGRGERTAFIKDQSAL
Sequence,furin cleavage Z-score (7.5 min),furin cleavage Z-score (15 min),furin cleavage Z-score (30 min)
CALLGCIITSAGNASASA [HC680],-0.345 (inactive),-1.06 (inactive),-1.24 (inactive)
CANREVPCHRAGNASASA [HC2441],1.82,-0.276 (inactive),0.432 (inactive)
CAEVVTSTNVAGNASASA [HC2241],0.759 (inactive),0.285 (inactive),0.157 (inactive)
CAITGHVKNGAGNASASA [HC1178],-0.0306 (inactive),-2.29 (inactive),-0.221 (inactive)
CAGIQYLAGLAGNASASA [HC1046],0.778 (inactive),0.268 (inactive),0.333 (inactive)
CARKKKVWDYAGNASASA [FS-2424],0.95 (inactive),-1.66 (inactive),-0.314 (inactive)
CARFDRIAHTAGNASASA [FS-2552],0.362 (inactive),-0.331 (inactive),0.407 (inactive)
CARRKKEVRKAGNASASA [FS-2449],-0.452 (inactive),-0.724 (inactive),1.33
CARRHEKKRKAGNASASA [FS-1653],-1.27 (inactive),-0.15 (inactive),-1.21 (inactive)
CARKTRSTHTAGNASASA [FS-3226],10.5 (active),11.5 (active),7.23 (active)
CARFFRYLHTAGNASASA [FS-2920],-0.737 (inactive),-1.73 (inactive),0.025 (inactive)
CARRHRATRKAGNASASA [FS-1266],7.21 (active),8.97 (active),6.15 (active)
CARKTRARRAAGNASASA [FS-489],11.1 (active),11.3 (active),9.01 (active)
CARRHRARRAAGNASASA [FS-1265],12.1 (active),11 (active),9.18 (active)
CAFCALARKMAGNASASA [HC621],0.374 (inactive),0.367 (inactive),0.832 (inactive)
CAQDVVCCSMAGNASASA [HC2122],-0.38 (inactive),-0.828 (inactive),-1.79 (inactive)
CALLFNILGGAGNASASA [HC1064],-0.771 (inactive),-1.63 (inactive),-1.52 (inactive)
CAERKRECQLAGNASASA [FS-1670],0.036 (inactive),1.4,-0.462 (inactive)
CATAHRIKRAAGNASASA [FS-383],9.97 (active),8.71 (active),6.96 (active)
CAERKRIKRAAGNASASA [FS-650],9.45 (active),8.85 (active),7.6 (active)
CARPRRAKRFAGNASASA [FS-1069],9.54 (active),11 (active),9.13 (active)
CARPRRFMDLAGNASASA [FS-3163],0.819 (inactive),0.127 (inactive),1.71
CARSGRAKRFAGNASASA [FS-1271],10.1 (active),10.5 (active),11.1 (active)
CARSGRGPFGAGNASASA [FS-1925],-0.792 (inactive),-2.29 (inactive),-0.384 (inactive)
CARPARLHRFAGNASASA [FS-1065],-0.918 (inactive),0.964 (inactive),0.792 (inactive)
CAHERRMKRFAGNASASA [FS-791],10 (active),11.5 (active),9.74 (active)
CADLGRAKRFAGNASASA [FS-225],6.94 (active),8.17 (active),9.16 (active)
CARSGRHVVFAGNASASA [FS-3079],-0.951 (inactive),0.442 (inactive),1.42
